Hits are enriched below; roughly 1% of the tested compounds scored in any of these assays.
Cdc25B inh: inhibitors of Cdc25B phosphatase catalytic domain, primary screen, biochemical, OMFP fluorescence | 0.1% of 65,000 active | inhibition, %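 (compounds tested at 10 µM final in the well)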 | recombinant Cdc25B, OMFP fluorescence Ex485/Em525; in the data active means inhibition above about 50%
Hsp90 inh: tumor Hsp90 inhibitors, primary screen, cell lysate, fluorescence polarization, NCI-N417 lysate. Heat shock protein HSP 90-alpha (Homo sapiens), P07900. Cy3B-geldanamycin FP displacement. inhibition, % at 30 µM. 0.35% of 64,000 active. AID 429, 2006;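 active means inhibition above 50%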;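 further: 0% = tracer plus lysate wells and 100% = tracer alone without lysate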
PKA kinase inh: inhibitors of human PKA kinase activity, primary screen, biochemical, ATP-depletion luminescence, Kemptide substrate | cAMP-dependent protein kinase catalytic subunit alpha (Homo sapiens), P17612 | PKA Kemptide phosphorylation, Kinase-Glo ATP luminescence | inhibition, % at 6 µM | 0.1% of 65,000 active;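 active means inhibition above the screen-wide mean inhibition plus 3 SD, cut at about 21% in these data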
DUSP1 inh: MKP-1 phosphatase inhibitors, primary screen, biochemical, in vitro; 0.15% of 65,000 active; recombinant MKP-1, OMFP hydrolysis fluorescence; AID 374, 2006; Dual specificity protein phosphatase 1 (Homo sapiens), P28562; inhibition, %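 (compounds tested at a single concentration somewhere between 10 and 100 µM)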;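 active means inhibition above about 50%, limit read from the data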;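 further: 0% = DMSO max control wells and 100% = wells with enzyme stopped by NaOH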
JNK3 inh: JNK3 kinase activity inhibitors, primary screen, biochemical, human, purified enzyme | Mitogen-activated protein kinase 10 (Homo sapiens), P53779 | HTS | inhibition, % at 8 µM | 0.61% of 60,000 active | AID 746, 2007; in the data active means inhibition above about 17%;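 further: 0% = DMSO and 100% = reference inhibitor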
ROCK2 blocker: inhibitors of human ROCK2 kinase, primary screen, biochemical, high-throughput, luminescence; Rho-associated protein kinase 2 (Homo sapiens), O75116; purified ROCK2, Kinase-Glo ATP depletion luminescence; inhibition, % at 6 µM; 0.35% of 60,000 active; AID 604, 2007;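 active means inhibition above the screen-wide mean inhibition plus 3 SD, cut at about 18% in these data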;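 further: plate controls were DMSO wells for no effect and Y-27632 control wells after no-enzyme background subtraction for full effect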
Target sequence (O75116 whole entry, looked up): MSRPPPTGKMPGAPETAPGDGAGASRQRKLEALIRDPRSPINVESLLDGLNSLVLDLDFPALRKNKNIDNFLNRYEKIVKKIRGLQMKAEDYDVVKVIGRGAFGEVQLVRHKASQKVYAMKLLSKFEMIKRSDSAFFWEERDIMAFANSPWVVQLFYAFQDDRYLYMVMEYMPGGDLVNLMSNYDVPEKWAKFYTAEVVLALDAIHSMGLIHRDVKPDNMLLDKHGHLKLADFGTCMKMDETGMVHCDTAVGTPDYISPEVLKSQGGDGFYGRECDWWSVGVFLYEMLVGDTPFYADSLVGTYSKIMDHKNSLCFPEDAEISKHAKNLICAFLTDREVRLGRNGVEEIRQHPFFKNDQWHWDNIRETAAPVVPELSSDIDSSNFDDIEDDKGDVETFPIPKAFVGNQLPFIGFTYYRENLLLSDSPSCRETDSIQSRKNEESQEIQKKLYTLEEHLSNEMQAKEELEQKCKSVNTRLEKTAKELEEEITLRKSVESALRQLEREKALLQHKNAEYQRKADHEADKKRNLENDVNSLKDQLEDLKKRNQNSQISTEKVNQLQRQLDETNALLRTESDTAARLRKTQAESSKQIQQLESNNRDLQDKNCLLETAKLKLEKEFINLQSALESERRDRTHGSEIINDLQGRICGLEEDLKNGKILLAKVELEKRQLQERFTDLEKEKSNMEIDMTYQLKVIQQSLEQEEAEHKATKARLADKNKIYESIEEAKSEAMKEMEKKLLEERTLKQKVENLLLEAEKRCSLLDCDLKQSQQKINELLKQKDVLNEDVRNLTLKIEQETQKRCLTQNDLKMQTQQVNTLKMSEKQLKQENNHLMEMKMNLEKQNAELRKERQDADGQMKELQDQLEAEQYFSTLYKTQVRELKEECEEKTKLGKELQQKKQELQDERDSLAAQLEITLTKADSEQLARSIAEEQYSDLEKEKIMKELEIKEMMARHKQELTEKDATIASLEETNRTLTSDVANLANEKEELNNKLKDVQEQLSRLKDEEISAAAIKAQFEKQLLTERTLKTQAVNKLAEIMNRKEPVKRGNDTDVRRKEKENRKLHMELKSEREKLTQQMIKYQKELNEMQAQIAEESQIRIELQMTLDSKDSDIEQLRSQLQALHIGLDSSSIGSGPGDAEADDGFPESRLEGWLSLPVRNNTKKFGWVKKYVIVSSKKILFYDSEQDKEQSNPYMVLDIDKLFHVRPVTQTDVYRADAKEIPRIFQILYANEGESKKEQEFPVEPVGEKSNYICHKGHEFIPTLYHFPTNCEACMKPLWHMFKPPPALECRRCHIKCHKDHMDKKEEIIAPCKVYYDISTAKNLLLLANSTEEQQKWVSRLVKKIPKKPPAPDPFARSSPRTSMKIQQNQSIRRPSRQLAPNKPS
Redox H2O2 0p5DTT: redox cycling H2O2 generation, 0.5 mM DTT, dose response, artefact control, biochemical, Cdc25B catalytic domain. EC50, µM. 50% of 30 active. AID 682, 2007. cell-free redox cycling H2O2 generation. shares compounds with Cdc25B inh; in the data active means EC50 below about 30 µM
Redox H2O2 1DTT: redox cycling H2O2 generation, 1 mM DTT, dose response, artefact control, biochemical, 1.0 mM DTT, Cdc25B catalytic domain. shares compounds with Cdc25B inh. cell-free redox cycling H2O2 generation. EC50, µM. 30 tested, under 10 active. AID 683, 2007; in the data active means EC50 below about 50 µM
Redox H2O2: redox cycling hydrogen peroxide production, dose response, artefact control, biochemical, probe assessment; shares compounds with DUSP1 inh; Redox cycling H2O2 generation, DTT, phenol red/HRP; EC50, µM; 60 tested, under 10 active; call rule not given here
* hit, by the source's call; . = no result shown.

SMILES | Cdc25B inh | Hsp90 inh | PKA kinase inh | DUSP1 inh | JNK3 inh | ROCK2 blocker | others
CCn1nc(-c2ccccc2)nc2c(=O)n(C)c(=O)nc1-2 | 101* | 89* | 4 | 98* | 55* | 72* | Redox H2O2 0p5DTT=0.73*;Redox H2O2 1DTT=1.6*;Redox H2O2=14*
Cn1c(=O)n(CC(=O)N2CCC3(CC2)OCCO3)c(=O)c2ccccc21 | 2 | 0 | 2 | -4 | 2 | 0
O/N=C/c1c[nH]c2ccccc12 | -7 | -11 | 64* | 0 | 5 | 82*
NC1CCc2cc(O)c(O)cc2C1 (stereo not drawn) | . | 53* | . | . | . | .
CN(N=O)c1cc(O)ccc1O | . | 99* | . | . | . | .
COc1ccc(C2=NCC(=O)N(CC(=O)NCc3ccco3)c3sc4c(c32)CCCC4)cc1OC | 56* | 0 | 12 | 2 | 6 | 6
O=C(CN1C(=O)CN=C(c2ccccc2)c2ccccc21)NCc1ccco1 | 15 | -3 | -5 | 0 | -4 | -3
NC(Cn1oc(=O)[nH]c1=O)C(=O)O (stereo not drawn) | . | 41 | . | . | . | .
CCCCNC(=O)c1c(N)n(CCCOC)c2nc3ccccc3nc12 | -3 | -3 | -3 | 37 | . | . | Redox H2O2=>50
NC(CCCCCP(=O)(O)O)C(=O)O (stereo not drawn) | . | 1 | . | . | . | .
CC(=O)OCC1=C(C(=O)[O-])N2C(=O)[C@@H](NC(=O)CCC[C@@H](N)C(=O)[O-])[C@H]2SC1.[Zn+2] | . | -1 | . | . | . | .
C=CCN1C[C@@H](C)N([C@H](c2ccc(C(=O)N(CC)CC)cc2)c2cccc(OC)c2)C[C@@H]1C | . | -2 | . | . | . | .
O=C(CCCCCn1c(=S)[nH]c2ccccc2c1=O)N1CCC2(CC1)OCCO2 | -6 | -3 | -2 | 11 | 28* | -12
Nc1ncnc2c1ncn2[C@@H]1O[C@H](COP(=O)(O)CP(=O)(O)OP(=O)(O)O)[C@H](O)C1O (stereo partly drawn) | . | 1 | . | . | . | .
C[C@H]1CCC[C@H](O)CCCCCc2cc(O)cc(O)c2C(=O)O1 | -10 | 87* | 3 | 10 | 3 | 4

Assay outcomes: PubChem BioAssay, several laboratories
